For 1 sequence, binding signal results are on record in PMC7862700, “An all-to-all approach to the identification of sequence-specific readers for epigenetic DNA modifications on cytosine”.

What all share (assay): DAPPL (digital affinity profiling via proximity ligation, sequencing); 10 mM Tris-HCl pH 7.5, 50 mM NaCl, 1 mM DTT, 4% glycerol, room temperature, 30 min; GST-TFs on glutathione beads, 16-mer random dsDNA library, 0.1% formaldehyde crosslink after washing; high values mean tight binding
One test concerns the target T1, FLI1 (Homo sapiens, UniProt Q01543 1-452).
T1 sequence: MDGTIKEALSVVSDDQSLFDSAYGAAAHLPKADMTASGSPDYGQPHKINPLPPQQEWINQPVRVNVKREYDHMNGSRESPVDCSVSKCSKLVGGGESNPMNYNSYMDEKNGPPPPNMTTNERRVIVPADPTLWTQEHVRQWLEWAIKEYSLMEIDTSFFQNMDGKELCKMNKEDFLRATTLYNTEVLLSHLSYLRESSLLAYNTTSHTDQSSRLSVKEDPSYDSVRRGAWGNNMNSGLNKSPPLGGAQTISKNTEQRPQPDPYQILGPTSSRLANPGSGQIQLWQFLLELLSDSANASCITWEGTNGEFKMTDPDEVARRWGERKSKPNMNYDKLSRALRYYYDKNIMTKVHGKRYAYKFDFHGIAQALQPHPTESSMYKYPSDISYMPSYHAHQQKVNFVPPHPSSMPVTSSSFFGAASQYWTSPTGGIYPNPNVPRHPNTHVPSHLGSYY
The settings on record: protein: recombinant; tags: N-terminal GST; dsDNA, one strand shown. In outline:
(§1)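 Yeast served to express human transcription factors as GST fusions, which were then captured on glutathione beads and labelled with DNA barcodes. Pooled with a tag-only sample, they were incubated with 200 nmole of a 16-mer random double-stranded DNA library for 30 min at room temperature in Tris/NaCl/DTT/glycerol buffer, washed, crosslinked with 0.1% formaldehyde, ligated by proximity, amplified by PCR and sequenced. Dividing each hexamer's read frequency for a factor by its frequency for the tag-only sample gives the binding signal.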

The target of a further test is T2, ELK1 (Homo sapiens, UniProt P19419 1-428).
T2 sequence: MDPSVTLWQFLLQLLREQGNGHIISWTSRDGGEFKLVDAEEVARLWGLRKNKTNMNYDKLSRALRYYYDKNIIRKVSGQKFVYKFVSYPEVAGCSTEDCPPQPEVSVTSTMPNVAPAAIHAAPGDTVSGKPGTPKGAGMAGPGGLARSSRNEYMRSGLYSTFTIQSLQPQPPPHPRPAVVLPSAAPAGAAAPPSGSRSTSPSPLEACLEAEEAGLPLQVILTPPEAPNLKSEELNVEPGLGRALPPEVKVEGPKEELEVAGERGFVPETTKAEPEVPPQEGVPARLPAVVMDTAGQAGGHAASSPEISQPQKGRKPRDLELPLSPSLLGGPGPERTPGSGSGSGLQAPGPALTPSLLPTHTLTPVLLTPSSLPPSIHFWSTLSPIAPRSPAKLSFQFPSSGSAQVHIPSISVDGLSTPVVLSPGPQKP
The settings on record: protein: recombinant; tags: N-terminal GST; dsDNA, one strand shown. In outline:
as §1

For another test, the target named is T3, GABPA (Homo sapiens, UniProt Q06546 1-454).
T3 sequence: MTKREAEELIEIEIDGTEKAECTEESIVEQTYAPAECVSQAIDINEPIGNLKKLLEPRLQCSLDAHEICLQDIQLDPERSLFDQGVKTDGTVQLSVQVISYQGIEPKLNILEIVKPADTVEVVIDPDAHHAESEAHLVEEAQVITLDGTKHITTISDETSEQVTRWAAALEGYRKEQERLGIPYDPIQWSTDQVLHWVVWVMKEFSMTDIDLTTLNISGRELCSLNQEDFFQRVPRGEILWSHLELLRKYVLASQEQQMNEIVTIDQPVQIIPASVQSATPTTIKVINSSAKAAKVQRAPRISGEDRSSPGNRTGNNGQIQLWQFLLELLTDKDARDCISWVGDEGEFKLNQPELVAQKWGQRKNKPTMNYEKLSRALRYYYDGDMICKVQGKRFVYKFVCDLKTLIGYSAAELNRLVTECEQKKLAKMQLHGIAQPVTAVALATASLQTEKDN
The settings on record: protein: recombinant; tags: N-terminal GST; dsDNA, one strand shown. In outline:
as §1

A further test has as its target T4, ERG (Homo sapiens, UniProt P11308 1-479).
T4 sequence: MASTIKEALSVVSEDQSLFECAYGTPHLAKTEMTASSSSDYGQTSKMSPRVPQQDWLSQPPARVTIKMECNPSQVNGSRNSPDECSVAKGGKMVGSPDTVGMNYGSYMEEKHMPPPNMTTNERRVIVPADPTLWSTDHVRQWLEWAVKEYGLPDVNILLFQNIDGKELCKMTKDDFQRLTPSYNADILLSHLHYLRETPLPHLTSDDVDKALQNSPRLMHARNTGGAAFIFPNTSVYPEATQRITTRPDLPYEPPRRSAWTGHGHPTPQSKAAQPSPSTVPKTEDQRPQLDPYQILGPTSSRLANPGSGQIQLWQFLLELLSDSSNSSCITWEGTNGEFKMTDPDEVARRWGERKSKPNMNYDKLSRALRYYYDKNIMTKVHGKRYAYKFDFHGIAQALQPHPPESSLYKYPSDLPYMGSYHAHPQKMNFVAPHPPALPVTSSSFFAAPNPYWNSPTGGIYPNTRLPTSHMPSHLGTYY
The settings on record: protein: recombinant; tags: N-terminal GST; dsDNA, one strand shown. In outline:
as §1

In the next test the target is ELF1 (Homo sapiens, UniProt P32519 1-619). The settings on record: protein: recombinant; tags: N-terminal GST; dsDNA, one strand shown. In outline:
as §1

In another test the target is T5, EHF (Homo sapiens, UniProt Q9NZC4 1-300).
T5 sequence: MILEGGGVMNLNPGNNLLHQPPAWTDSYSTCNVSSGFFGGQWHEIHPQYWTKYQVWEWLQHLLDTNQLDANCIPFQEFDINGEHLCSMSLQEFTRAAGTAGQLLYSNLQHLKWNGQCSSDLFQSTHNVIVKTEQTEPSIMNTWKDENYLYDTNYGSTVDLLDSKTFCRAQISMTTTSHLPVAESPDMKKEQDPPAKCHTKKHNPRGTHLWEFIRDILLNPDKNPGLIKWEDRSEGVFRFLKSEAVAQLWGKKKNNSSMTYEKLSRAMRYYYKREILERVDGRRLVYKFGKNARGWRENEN
The settings on record: protein: recombinant; tags: N-terminal GST; dsDNA, one strand shown. In outline:
as §1

The target in another test is SPI1 (Homo sapiens, UniProt P17947 1-270). The settings on record: protein: recombinant; tags: N-terminal GST; dsDNA, one strand shown. In outline:
as §1

In the next test the target is SPIB (Homo sapiens, UniProt Q01892 1-262). The settings on record: protein: recombinant; tags: N-terminal GST; dsDNA, one strand shown. In outline: as §1
The next test concerns the target T6, ELK3 (Homo sapiens, UniProt P41970 1-407).
T6 sequence: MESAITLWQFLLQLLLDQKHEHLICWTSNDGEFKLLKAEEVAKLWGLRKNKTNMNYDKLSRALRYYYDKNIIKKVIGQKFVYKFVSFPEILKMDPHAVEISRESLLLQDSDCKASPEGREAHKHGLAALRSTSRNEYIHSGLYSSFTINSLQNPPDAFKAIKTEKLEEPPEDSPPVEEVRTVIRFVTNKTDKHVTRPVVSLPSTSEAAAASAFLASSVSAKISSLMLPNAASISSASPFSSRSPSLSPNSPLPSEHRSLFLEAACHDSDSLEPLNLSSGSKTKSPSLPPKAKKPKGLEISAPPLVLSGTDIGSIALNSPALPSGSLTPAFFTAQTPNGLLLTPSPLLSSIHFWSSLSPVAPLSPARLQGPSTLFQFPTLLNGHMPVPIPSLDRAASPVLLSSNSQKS
The settings on record: protein: recombinant; tags: N-terminal GST; dsDNA, one strand shown. In outline: as §1

The target in a further test is T7, FEV (Homo sapiens, UniProt Q99581 1-238).
T7 sequence: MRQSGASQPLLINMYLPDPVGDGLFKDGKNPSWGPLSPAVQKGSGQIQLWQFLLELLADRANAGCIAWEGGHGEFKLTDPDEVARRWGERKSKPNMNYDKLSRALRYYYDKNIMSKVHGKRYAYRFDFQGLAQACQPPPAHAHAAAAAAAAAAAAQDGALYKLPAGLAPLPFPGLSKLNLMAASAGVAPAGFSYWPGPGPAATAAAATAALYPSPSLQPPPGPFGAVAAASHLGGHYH
The settings on record: protein: recombinant; tags: N-terminal GST; dsDNA, one strand shown. In outline:
as §1

The target of the next test is ETV5 (Homo sapiens, UniProt P41161 1-510). The settings on record: protein: recombinant; tags: N-terminal GST; dsDNA, one strand shown. In outline: as §1
A further test concerns the target HSF1 (Homo sapiens, UniProt Q00613 1-529). The settings on record: protein: recombinant; tags: N-terminal GST; chain copies: 3; dsDNA, one strand shown. In outline:
as §1

A further test addresses T8, SPIC (Homo sapiens, UniProt Q8N5J4 1-248).
T8 sequence: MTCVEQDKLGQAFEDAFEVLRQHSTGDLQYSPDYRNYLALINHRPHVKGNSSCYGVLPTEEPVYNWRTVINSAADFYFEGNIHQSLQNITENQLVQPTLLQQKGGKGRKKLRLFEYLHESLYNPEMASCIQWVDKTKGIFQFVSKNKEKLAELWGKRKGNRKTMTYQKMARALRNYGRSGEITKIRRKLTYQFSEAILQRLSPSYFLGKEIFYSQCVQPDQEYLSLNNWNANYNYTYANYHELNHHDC
The settings on record: protein: recombinant; tags: N-terminal GST; dsDNA, one strand shown. In outline: as §1

In a further test the target is ELF4 (Homo sapiens, UniProt Q99607 1-663). The settings on record: protein: recombinant; tags: N-terminal GST; dsDNA, one strand shown. In outline: as §1
A further test deals with T9, ELK4 (Homo sapiens, UniProt P28324-2 1-405).
T9 sequence: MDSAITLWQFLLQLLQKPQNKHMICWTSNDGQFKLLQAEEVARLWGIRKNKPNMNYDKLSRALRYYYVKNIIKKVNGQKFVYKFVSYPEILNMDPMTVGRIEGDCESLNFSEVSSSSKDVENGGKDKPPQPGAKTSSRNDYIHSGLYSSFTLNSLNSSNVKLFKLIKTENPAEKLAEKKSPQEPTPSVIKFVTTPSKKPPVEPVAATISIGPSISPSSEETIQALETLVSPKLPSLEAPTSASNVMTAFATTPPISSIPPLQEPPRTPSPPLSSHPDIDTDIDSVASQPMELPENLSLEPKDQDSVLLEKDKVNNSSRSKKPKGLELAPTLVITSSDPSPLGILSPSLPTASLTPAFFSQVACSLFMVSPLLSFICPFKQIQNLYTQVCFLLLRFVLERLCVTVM
The settings on record: protein: recombinant; tags: N-terminal GST; dsDNA, one strand shown. In outline: as §1

For a further test, the target named is T10, ETV2 (Homo sapiens, UniProt O00321 1-342).
T10 sequence: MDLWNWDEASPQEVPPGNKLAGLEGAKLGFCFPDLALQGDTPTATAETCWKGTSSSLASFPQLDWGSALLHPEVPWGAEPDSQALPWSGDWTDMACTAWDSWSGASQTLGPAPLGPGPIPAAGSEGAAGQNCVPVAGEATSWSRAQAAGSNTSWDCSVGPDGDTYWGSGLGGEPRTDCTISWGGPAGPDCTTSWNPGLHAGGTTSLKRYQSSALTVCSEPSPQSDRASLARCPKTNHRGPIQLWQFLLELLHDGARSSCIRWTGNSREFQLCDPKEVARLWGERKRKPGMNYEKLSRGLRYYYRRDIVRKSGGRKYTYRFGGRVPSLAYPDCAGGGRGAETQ
The settings on record: protein: recombinant; tags: N-terminal GST; dsDNA, one strand shown. In outline: as §1

A further test concerns the target T11, ELF3 (Homo sapiens, UniProt P78545 1-371).
T11 sequence: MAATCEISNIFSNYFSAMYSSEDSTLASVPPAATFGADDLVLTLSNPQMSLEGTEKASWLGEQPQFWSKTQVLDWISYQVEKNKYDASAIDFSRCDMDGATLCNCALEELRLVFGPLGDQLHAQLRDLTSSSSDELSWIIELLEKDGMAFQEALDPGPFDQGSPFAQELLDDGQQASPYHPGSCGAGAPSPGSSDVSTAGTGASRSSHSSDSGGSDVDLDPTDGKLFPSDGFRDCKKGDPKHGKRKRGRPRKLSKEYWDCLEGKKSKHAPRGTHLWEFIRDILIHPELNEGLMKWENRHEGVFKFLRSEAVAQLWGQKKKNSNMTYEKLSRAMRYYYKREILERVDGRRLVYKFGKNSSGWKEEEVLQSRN
The settings on record: protein: recombinant; tags: N-terminal GST; dsDNA, one strand shown. In outline: as §1

A further test has as its target CRX (Homo sapiens, UniProt O43186 1-299). The settings on record: protein: recombinant; tags: N-terminal GST; dsDNA, one strand shown. In outline: as §1
Another test concerns the target ETV1 (Homo sapiens, UniProt P50549 1-477). The settings on record: protein: recombinant; tags: N-terminal GST; dsDNA, one strand shown. In outline: as §1

Sequence of ELF1 (P32519 whole entry): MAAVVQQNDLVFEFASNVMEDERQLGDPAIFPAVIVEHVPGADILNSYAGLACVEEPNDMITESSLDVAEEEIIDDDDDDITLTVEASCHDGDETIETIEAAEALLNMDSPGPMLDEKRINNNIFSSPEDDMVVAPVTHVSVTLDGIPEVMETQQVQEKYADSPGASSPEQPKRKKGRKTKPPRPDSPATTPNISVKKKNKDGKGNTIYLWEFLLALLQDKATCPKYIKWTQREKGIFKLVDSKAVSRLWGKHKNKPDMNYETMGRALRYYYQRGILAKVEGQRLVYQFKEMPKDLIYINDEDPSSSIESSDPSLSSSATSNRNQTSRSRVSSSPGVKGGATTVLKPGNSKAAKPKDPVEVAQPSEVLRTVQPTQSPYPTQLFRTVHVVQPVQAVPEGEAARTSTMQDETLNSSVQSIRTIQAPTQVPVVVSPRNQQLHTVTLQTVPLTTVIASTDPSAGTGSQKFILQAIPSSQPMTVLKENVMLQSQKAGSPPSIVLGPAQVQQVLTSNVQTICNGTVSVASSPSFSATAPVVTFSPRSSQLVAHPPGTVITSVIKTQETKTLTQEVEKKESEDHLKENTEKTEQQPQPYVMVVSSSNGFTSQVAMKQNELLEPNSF
Sequence of HSF1 (Q00613 whole entry): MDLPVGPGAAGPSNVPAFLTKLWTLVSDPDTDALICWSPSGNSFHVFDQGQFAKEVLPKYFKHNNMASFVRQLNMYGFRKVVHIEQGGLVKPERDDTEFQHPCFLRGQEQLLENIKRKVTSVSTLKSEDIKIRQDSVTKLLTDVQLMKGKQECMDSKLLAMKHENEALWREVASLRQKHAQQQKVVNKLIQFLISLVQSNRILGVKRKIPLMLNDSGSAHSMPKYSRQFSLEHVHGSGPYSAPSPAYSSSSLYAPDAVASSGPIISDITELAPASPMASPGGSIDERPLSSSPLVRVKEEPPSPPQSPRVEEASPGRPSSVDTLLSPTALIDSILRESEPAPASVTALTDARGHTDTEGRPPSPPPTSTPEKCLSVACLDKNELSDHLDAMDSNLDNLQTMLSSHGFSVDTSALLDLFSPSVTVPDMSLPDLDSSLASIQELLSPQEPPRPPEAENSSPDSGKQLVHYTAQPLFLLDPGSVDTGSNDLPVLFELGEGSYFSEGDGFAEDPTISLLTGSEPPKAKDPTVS
Sequence of CRX (O43186 whole entry): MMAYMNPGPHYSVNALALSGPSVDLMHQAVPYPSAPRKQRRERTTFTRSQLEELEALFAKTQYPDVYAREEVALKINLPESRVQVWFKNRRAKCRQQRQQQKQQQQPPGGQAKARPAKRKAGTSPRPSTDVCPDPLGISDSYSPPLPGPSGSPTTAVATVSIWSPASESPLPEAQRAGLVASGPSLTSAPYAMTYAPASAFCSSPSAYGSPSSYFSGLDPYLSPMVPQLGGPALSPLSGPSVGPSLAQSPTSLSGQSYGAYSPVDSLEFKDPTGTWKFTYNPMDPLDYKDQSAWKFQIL
Sequence of ELF4 (Q99607 whole entry): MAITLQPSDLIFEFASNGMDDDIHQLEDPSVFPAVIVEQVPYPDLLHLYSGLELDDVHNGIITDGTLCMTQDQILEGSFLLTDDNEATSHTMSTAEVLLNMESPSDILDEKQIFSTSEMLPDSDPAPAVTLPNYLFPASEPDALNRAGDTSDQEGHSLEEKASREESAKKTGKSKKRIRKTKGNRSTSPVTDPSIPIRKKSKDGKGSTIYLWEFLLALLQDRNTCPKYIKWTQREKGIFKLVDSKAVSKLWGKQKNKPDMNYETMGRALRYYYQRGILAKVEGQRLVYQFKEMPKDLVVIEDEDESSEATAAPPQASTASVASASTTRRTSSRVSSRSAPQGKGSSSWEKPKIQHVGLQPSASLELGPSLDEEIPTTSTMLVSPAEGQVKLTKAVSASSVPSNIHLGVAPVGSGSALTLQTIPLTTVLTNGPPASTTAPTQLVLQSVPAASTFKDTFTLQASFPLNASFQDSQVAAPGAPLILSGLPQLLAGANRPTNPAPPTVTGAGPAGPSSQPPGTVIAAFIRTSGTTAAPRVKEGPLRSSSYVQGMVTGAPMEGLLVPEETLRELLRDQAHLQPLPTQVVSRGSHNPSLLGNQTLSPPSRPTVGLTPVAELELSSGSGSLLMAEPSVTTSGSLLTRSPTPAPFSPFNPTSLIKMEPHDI
Sequence of ETV1 (P50549 whole entry): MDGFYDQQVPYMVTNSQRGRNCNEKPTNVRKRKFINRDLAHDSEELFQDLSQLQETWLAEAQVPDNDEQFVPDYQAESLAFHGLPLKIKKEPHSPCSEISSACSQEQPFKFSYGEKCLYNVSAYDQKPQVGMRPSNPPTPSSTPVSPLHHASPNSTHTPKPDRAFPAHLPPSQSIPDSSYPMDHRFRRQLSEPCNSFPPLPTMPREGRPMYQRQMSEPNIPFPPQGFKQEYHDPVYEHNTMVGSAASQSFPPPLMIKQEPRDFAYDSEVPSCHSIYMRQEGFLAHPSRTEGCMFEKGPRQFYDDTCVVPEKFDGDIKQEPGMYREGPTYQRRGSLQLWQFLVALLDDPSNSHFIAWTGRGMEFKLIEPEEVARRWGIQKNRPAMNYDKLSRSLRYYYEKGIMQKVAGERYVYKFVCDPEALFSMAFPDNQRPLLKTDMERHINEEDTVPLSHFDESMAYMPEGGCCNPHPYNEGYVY
Sequence of ETV5 (P41161 whole entry): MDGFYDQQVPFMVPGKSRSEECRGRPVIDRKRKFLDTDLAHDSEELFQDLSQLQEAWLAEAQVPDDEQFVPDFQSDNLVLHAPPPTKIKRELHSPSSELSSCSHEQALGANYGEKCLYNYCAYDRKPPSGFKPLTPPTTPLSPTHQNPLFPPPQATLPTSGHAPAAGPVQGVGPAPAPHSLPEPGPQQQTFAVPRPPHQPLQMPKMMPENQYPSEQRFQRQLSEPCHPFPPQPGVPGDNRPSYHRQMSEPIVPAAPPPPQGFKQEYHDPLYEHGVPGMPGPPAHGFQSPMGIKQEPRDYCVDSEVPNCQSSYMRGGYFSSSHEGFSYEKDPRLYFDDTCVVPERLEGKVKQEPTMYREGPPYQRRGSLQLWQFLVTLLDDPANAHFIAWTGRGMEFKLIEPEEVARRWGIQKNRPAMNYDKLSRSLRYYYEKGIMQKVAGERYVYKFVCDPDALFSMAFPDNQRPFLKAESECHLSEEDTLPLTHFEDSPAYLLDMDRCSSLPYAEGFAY
Sequence of SPIB (Q01892 whole entry): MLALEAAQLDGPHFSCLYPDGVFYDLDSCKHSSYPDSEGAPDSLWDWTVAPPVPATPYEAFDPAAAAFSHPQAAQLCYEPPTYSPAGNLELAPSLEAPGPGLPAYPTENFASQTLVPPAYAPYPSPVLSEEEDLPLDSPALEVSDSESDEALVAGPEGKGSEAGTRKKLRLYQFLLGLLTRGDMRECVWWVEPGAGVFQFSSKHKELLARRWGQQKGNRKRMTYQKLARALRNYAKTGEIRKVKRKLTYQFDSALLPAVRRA

As for TTCTAA, the binding signal is 1.28 fold enrichment (6-mer frequency, TF over GST control) with FLI1; 1.23 fold enrichment (6-mer frequency, TF over GST control) with ELK1; 1.2 fold enrichment (6-mer frequency, TF over GST control) with GABPA; 1.25 fold enrichment (6-mer frequency, TF over GST control) in the test with ERG; 1.23 fold enrichment (6-mer frequency, TF over GST control) with ELF1; 1.22 fold enrichment (6-mer frequency, TF over GST control) with EHF. Further, the binding signal was 1.14 fold enrichment (6-mer frequency, TF over GST control) in the test with SPI1; 1.17 fold enrichment (6-mer frequency, TF over GST control) with SPIB; 1.08 fold enrichment (6-mer frequency, TF over GST control) with ELK3; 1.18 fold enrichment (6-mer frequency, TF over GST control) with FEV; 1.22 fold enrichment (6-mer frequency, TF over GST control) with ETV5; 1.83 fold enrichment (6-mer frequency, TF over GST control) in the test with HSF1. The binding signal is 1.13 fold enrichment (6-mer frequency, TF over GST control) with SPIC; 1.23 fold enrichment (6-mer frequency, TF over GST control) in the test with ELF4; 1.22 fold enrichment (6-mer frequency, TF over GST control) in the test with ELK4; 1.26 fold enrichment (6-mer frequency, TF over GST control) with ETV2; 1.04 fold enrichment (6-mer frequency, TF over GST control) with ELF3; 1.84 fold enrichment (6-mer frequency, TF over GST control) with CRX. In addition, the binding signal in the test with ETV1 is 1.21 fold enrichment (6-mer frequency, TF over GST control).
